# Compounds with a hit are over-represented: about 14% of the library has one in this group of screens.
# LmPK inh: blocks Leishmania mexicana pyruvate kinase activity; purified LmPK, Kinase-Glo ATP luminescence, 1 h; Q27686; Potency, µM (highest dose often 57.5 µM), inactives show top-dose activity change, negative = inhibition, usual class: inhibitors; 290,000 compounds, 0.37% hits; note: potency is the fitted concentration of half-maximal effect; % is set by controls: 0 for no effect and ±100 for the full control effect
#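 0.1 nM LmPK, 0.5 mM PEP, 0.1 mM ADP; 50 mM imidazole pH 7.2, 7 mM MgCl2, 50 mM KCl; 1 h RT. Kinase-Glo luminescence readout, normalized to no-enzyme (full inhibition) and uninhibited wells.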
# CHX counter: affects cycloheximide protein synthesis inhibition readout, counter-screen; AID 2314; cell reporter, cycloheximide protein synthesis inhibition counterscreen; max response, %; 300,000 compounds, 12% hits; in the data active = max response mostly above about 13%, no sharp cut-off; inactive = mostly below about 14%; note: read at 38.3 µM for the half of the compounds with a filed dose; 0% is about no effect
# NS1 inh: blocks influenza NS1 protein function; 270,000 compounds, 0.4% hits; Potency, µM (titrated, usually from 46.1 µM), without a hit: at the top dose activity, positive = more growth; AID 2326; calls by dose curve; note: potency is the fitted concentration of half-maximal effect; actives are rising curves; nearly all actives have a fitted effect of over 50% in size
#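 In this qHTS, NS1 from influenza A is expressed in budding yeast, where it slows growth. Cells are switched from glucose to 2% galactose medium (pH 6.0, -URA), treated with compound, and growth recovery is read at OD600.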
# Giardia FBPA inh: blocks Giardia fructose-bisphosphate aldolase activity; purified Giardia FBPA; Potency, µM (highest dose often 59.6 µM), without a hit: at the highest dose activity, negative = inhibition, hits mostly inhibitors; 290,000 compounds, 0.71% hits; note: potency is the fitted concentration of half-maximal effect; % is set by controls: 0 for no effect and ±100 for the full control effect; nearly all actives have a fitted effect of over 55% in size
# Target sequence (A8B2U2 whole entry, looked up): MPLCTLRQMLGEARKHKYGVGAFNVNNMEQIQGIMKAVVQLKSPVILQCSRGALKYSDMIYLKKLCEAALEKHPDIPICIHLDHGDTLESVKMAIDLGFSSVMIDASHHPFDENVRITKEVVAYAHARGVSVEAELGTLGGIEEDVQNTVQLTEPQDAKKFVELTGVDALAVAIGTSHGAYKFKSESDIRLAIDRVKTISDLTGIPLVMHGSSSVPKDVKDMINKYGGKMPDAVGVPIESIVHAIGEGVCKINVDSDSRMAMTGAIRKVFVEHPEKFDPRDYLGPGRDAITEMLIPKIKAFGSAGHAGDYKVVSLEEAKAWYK
#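 Giardia FBPA (40 nM reagent) was preincubated 10 min at RT with compound (up to 57.5 uM final), then substrate plus GAPDH/TPI/NAD/arsenate coupling system with diaphorase/resazurin was added; resorufin fluorescence (525/598 nm) was read after 20 min.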
# Shiga toxin inh: blocks Shiga toxin action in Vero cells; Vero cells, Shiga toxin protein synthesis inhibition reporter; inhibition, % at 38.7 µM; 290,000 compounds, 9.2% hits; AID 2315; in the data active = inhibition mostly above about 28%, no sharp cut-off; inactive = mostly below about 43%; note: 0% is about no effect
# * marks the source's active call; other numbers are inactive results; u = inconclusive; x = no result given; [ ] = remark or other dose. Unless noted, calls come from the whole dose curve; as a rule, active = well fitted curve in the direction sought with a large enough effect; inconclusive = small, poorly fitted or top-dose-only effect, or another doubt; inactive = no such curve, though single readings can be large; an effect the other way counts as inactive or inconclusive.
SMILES,LmPK inh,CHX counter,NS1 inh,Giardia FBPA inh,Shiga toxin inh
NS(=O)(=O)c1ccc(NC(=O)CN2CCc3ccccc3C2)cc1,5%,-4,-13%,-6%,4
Cc1ccc(-n2c(-c3cccnc3)n[nH]c2=S)c(C)c1,13µM*,-1,-6%,-20%,-8
COc1ccccc1NC(=O)COc1ccc2c(c1)OCO2,1%,25*,-12%,-1%,70*
COc1ccc(CNC(=O)C2CCN(c3cc(C(=O)Nc4cccc(OC)c4)ccn3)CC2)cc1,8%,0,-12%,3%,8
CCN1CCN(CCCCSc2ccccc2)CC1,-6%,-4,3%,-29%,0
O=C(CSc1n[nH]c(=O)n1-c1cccnc1)N1CCOCC1,-7%,20*,4%,2%,4
COc1cccc(NC(=O)Nc2cccc(C)n2)c1,-1%,53*,-8%,9%,92*
CC(C)[C@@H](C(=O)N[C@@H](C(=O)O)c1ccccc1)N1C(=O)N2CCc3c([nH]c4ccccc34)[C@@]2(C)C1=O,-10%,-2,u,16%,2
S=C(NCc1ccccn1)Nc1ccccc1Cl,-8%,27,15%,-14%,13
Cc1ccc(SCC(=O)NCc2ccco2)cc1,2%,17*,1%,0%,40
CCOc1cc(C(=O)Oc2cc(C)[nH]c(=O)c2[N+](=O)[O-])cc(OCC)c1OCC,0%,-2,-1%,x,23
O=c1[nH]c2ccccc2nc1-c1cccs1,-2%,43*,-4%,0%,120*
CCc1nc(SCc2nc3ccccc3[nH]2)c2oc3ccccc3c2n1,8%,14*,-119%,18%,8
Cc1cc(C(=O)COC(=O)c2ccc([N+](=O)[O-])o2)c(C)n1CC1CCCO1 (stereo unspecified),0%,49*,-7%,u,123*
COc1ccc(/C=N/n2c(-c3ccco3)nc3ccccc3c2=O)cc1,2%,28,-1%,-4%,45*
CCCCOc1ncnc2c1[nH]c1ccc(F)cc12,10%,34*,-49%,1%,50*
Cc1ccc(OCC(=O)Nc2ccc3c(c2)OCCO3)cc1C,0%[11.5 µM],32*,x,-4%,178*
COC(=O)C(C(=O)OC)C1c2ccccc2C=C(C)N1C(=O)OC (stereo unspecified),-1%[11.5 µM],x,x,0%[12.9 µM],x
O=C(COc1ccccc1)N1CCc2ccccc21,-29%,31*,-6%,-17%,76*
NC1=C(O)C(=O)[C@H](c2c[nH]c3ccc(OCc4ccccc4)cc23)O1,x,x,-6%,x,x
COc1ccc(C(=O)CSc2ncnc3nc[nH]c23)cc1,7%,3,5%,-23%,14
O=C(C1CC(c2cccc(Br)c2)=NO1)N1CCc2ccccc2C1 (stereo unspecified),5%,18*,-18%,0%,21
Cc1cccc(NC(=O)c2cnccn2)c1,4%,17*,-10%,4%,x
CN1CCN(c2ccc(NC(=O)c3cccc(OCc4ccccc4)c3)cc2)CC1,-1%,23*,-13%,1%,60*
Cc1ccc(-c2c(C(=O)N/N=C/c3ccsc3)nnn2-c2nonc2N)cc1,9%,-2,10%,u,-14
SMILES,LmPK inh,CHX counter,NS1 inh,Giardia FBPA inh,Shiga toxin inh
C#CCOc1ccc(C(=O)N(C)c2ccccc2I)cc1,x,20,x,-1%,15
CCN(CC)C(=O)CSc1nc(N)c(C(=O)Nc2ccc(OC)cc2)s1,0%,12,6%,3%,-7
O=C(O)c1cc2ccccc2c(S(=O)(=O)O)c1O,x,x,0%,x,x
C=CCNCCOCCOc1ccccc1-c1ccccc1,-5%,20*,5%,19%,97*
O=C(Nc1ccc2c(c1)OCO2)c1cnccn1,6%,21*,x,3%,88*
CCNc1ncc2nc(-c3cccs3)c(=O)n(CCC#N)c2n1,x,x,x,-16%,x
Cc1ccc(NC(=O)c2cnccn2)cc1,-1%,34*,x,7%,72*
CC1CCN(C(=O)Cn2c3ccc(F)cc3c3nc4n(c(=O)c32)CCCS4)CC1,7%,-4,9%,x,-6
